Results published in PMC5540273 (PLoS ONE, 2017).

Tests used:
Conditions in all cases: concentration: 1 μM, replicates: in singlicate; n = 1
CAMK2G = system: CAMK2G
CAMK4 = system: CAMK4
CAMKK1 = system: CAMKK1
CAMKK2 = system: CAMKK2
CASK = system: CASK
CDC2L1 = system: T1, CDC2L1
T1 construct: gene CDK11B

CDC2L2 = system: CDC2L2
CDC2L5 = system: T2, CDC2L5
T2 construct: gene CDK13

CDK11 = system: T3, CDK11
T3 construct: gene CDK19

CDK2 = system: CDK2
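Also: KINOMEscan kinase panel screen.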

SMILES	%Inh (CAMK2G) [%]	%Inh (CAMK4) [%]	%Inh (CAMKK1) [%]	%Inh (CAMKK2) [%]	%Inh (CASK) [%]	%Inh (CDC2L1) [%]	%Inh (CDC2L2) [%]	%Inh (CDC2L5) [%]	%Inh (CDK11) [%]	%Inh (CDK2) [%]
O=c1cc(N2CCOCC2)nc2n(Cc3ccc(F)c(Cl)c3)ccn12 [GSK2297099]	28	0	28	24	2	3	28	0	0	0
Nc1n[nH]c2ncc(-c3ccccc3)cc12 [SB-517081]	11	0	0	0	24	0	5	0	0	0
OCCCNc1nccc(-c2c(-c3cccc(C(F)(F)F)c3)nn3cc(C(F)(F)F)ccc23)n1 [GW630813]	17	0	5	12	2	0	9	0	2	25
FC(F)(F)c1ccc(-c2ncn(CCCN3CCOCC3)c2-c2ccncc2)cc1 [SB-217780]	21	14	11	18	0	0	14	15	0	0
CCC(=O)c1c(-c2ccccc2)c2cc(Cl)ccc2c(=O)n1Cc1cc(S(C)(=O)=O)n(CCC(C)(C)O)n1	18	19	18	28	0	9	13	23	14	0
Cl.NS(=O)(=O)c1cccc(Nc2cc(-c3ccc(F)cc3)n[nH]2)c1 [GW824645]	0	2	0	0	20	0	0	0	3	5
CCS(=O)c1ccc(-c2coc3ccc(-c4nnc(C)o4)cc23)cc1 (stereo not drawn)	0	0	0	0	0	0	0	14	0	0
Cc1c(Cn2c(C)nn3c(=O)cc(N4CCO[C@H](C)C4)nc23)cccc1C(F)(F)F [GSK2373690]	18	0	0	10	14	0	8	0	14	0
COc1cc2ncn(-c3cc(OCc4ccc(S(C)(=O)=O)cc4)c(C(N)=O)s3)c2cc1OC [GW869979]	0	0	0	0	37	0	14	31	0	0
Fc1cccc(CSc2nnc(-c3ccc4c(c3)CCO4)o2)c1	20	0	9	6	0	0	0	17	0	8
Cc1ccc(-c2ccc3c(ccc4sc5c(c43)NC[C@@H](C)N=C5N(C)C)n2)cn1	0	20	0	0	2	4	0	0	0	0
COc1cccc(-n2cnc3c(N)ncnc32)c1 [SKF-97416]	8	4	4	6	20	0	2	36	1	4
COC(=O)c1c(-c2ccccc2)c2cc(C)ccc2c(=O)n1Cc1ccccc1	0	0	0	6	0	0	0	0	0	0
Cl.c1ccc(Cn2cnc3cc(Nc4ncnc5ccccc45)ccc32)cc1 [GW272142]	32	0	9	31	26	0	13	0	8	0
CC(C)(C)c1ccc(C(=O)Nc2cn3cc(-c4ccccc4)ccc3n2)cc1	0	14	0	0	1	0	11	0	0	0
Cc1nn2c(=O)cc(N3CCOCC3)nc2n1Cc1cccc(Cl)c1Cl [GSK2342769]	10	25	2	9	0	0	6	0	16	0
COc1cccc(C2=C(N(C)c3ccccc3)C(=O)NC2=O)c1 [SB-334865]	9	0	0	0	30	43	27	0	0	3
CCCNC(=O)Nc1ccc(Oc2ncnc3ccn(C)c23)cc1	15	0	5	9	13	0	0	6	3	7
